Reference: PubChem BioAssay
A number with no mark means an inactive call. Calls of active or inactive are those of the source. Cut-off read from the data, not from the text of the source, unless noted: active = inhibition above about 28%; inactive = the rest.

What was measured:
[1] = StAR promoter reporter inhibitors, counter-screen for LRH-1 inverse agonist project, cell-based, luminescence, high throughput (AID 651611); settings: StAR promoter luciferase reporter counterscreen, at 3.6 µM, hits give high values
[2] = biological target: Nuclear receptor subfamily 5 group A member 2 (Homo sapiens) (UniProt O00482); test: LRH-1 (NR5A2) inverse agonists, retest, confirmation, cell-based, luminescence (AID 651613; in the data active = inhibition above about 42%;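 note: HEK293T cells co-transfected with LRH-1 and StAR promoter luciferase reporter; 0% = vehicle wells and 100% = parental cells lacking receptor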); settings: cell-based LRH-1 luciferase reporter, inverse agonism; at 3.6 µM; hits give high values
Sequence of Nuclear receptor subfamily 5 group A member 2 (Homo sapiens) (O00482 whole entry, looked up): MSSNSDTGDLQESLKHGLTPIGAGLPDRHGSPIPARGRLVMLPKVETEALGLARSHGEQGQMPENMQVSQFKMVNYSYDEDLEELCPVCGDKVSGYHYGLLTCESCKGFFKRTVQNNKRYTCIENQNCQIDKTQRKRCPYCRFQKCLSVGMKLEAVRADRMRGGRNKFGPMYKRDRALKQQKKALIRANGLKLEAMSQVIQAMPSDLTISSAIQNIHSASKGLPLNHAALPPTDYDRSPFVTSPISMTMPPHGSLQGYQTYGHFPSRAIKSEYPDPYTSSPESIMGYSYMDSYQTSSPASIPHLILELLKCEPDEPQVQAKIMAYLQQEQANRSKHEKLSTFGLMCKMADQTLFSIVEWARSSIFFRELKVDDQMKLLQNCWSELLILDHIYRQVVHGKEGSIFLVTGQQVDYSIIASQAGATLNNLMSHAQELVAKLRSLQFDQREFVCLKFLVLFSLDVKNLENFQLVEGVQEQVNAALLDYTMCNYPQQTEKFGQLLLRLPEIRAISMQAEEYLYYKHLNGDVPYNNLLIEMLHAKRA

[3] = biological target: Steroidogenic factor 1 (Homo sapiens) (UniProt Q13285); test: SF1 (NR5A1) inverse agonists, counter-screen for LRH-1 inverse agonist project, cell-based, luminescence, high throughput (AID 651614; in the data active = inhibition above about 44%;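 note: cells cotransfected with StAR promoter reporter and SF1 expression vector; 0% = vehicle on cells with receptor and 100% = vehicle on cells lacking receptor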); settings: cell-based SF1 luciferase reporter, at 3.6 µM, hits give high values
Sequence of Steroidogenic factor 1 (Homo sapiens) (Q13285 whole entry, looked up, the tested form may be a part): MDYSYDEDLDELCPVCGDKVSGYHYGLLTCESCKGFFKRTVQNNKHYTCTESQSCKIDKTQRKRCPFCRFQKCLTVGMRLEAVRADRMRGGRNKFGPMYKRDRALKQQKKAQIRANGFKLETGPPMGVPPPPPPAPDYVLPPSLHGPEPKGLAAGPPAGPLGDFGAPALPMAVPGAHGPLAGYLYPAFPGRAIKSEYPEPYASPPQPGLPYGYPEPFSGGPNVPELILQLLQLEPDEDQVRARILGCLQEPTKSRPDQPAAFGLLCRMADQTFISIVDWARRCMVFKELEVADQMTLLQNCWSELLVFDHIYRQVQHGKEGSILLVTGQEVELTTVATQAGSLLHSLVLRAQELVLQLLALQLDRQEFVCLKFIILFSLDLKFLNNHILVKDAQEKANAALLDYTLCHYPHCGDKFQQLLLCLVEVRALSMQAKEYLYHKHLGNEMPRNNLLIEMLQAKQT

[4] = VP16 transactivation reporter inhibitors, counter-screen for LRH-1 inverse agonist project, cell-based, luminescence, high throughput (AID 651615; in the data active = inhibition above about 33%); settings: Gal4-VP16 luciferase reporter cells, at 3.6 µM, hits give high values

Structure (SMILES)	inhibition [1]	inhibition [2]	inhibition [3]	inhibition [4]
Cc1cc(NC(=O)c2ccc([N+](=O)[O-])o2)ccc1NC(=O)c1ccco1	1.92%	50.6% (active)	55.5% (active)	-13.8%
CS(=O)(=O)N1CCN(c2ccc(NC(=O)CSc3nnc(-c4ccco4)o3)cc2)CC1	4.74%	54% (active)	54.1% (active)	-2.76%
C#Cc1cccc(Nc2nc(NC(C)C)nc3ccsc23)c1	17.7%	63.6% (active)	60.9% (active)	20.3%
O=c1cc(C2CCCCC2)[nH]c(=O)[nH]1	10.2%	48.1% (active)	48% (active)	2.19%
O=C(CSc1n[nH]c(-c2ccccn2)n1)Nc1ccc(Cl)cc1	36.3% (active)	70% (active)	67.1% (active)	41.4% (active)
c1ccc(-c2nc(N3CCCCCC3)c3ccccc3n2)nc1	24.7%	63.5% (active)	74.8% (active)	39.3% (active)
Cc1ccc(/C=C2\SC(=S)N(c3c(C)n(C)n(-c4ccccc4)c3=O)C2=O)cc1	9.85%	55.7% (active)	45.5% (active)	-2.06%
